Experimental data as given in ChEMBL document CHEMBL4513216, “Probing the Open Global Health Chemical Diversity Library for Multistage-Active Starting Points for Next-Generation Antimalarials” (ACS Infect Dis, 2020).
About 8,600 (12%) of roughly 69,000 compounds showed an effect of 50% or more. The entries come from a sample that favours strong results as a whole.

System: Plasmodium berghei
Experiment: Screen against P. berghei liver stage (PbLuc), transformed with Luciferase, at 10uM
Format: functional, HepG2
Conditions: tested at 10 uM

Compound	INHIBITION
CN(C)CCOCC1CN(C(=O)c2ccsc2)Cc2ccnn2C1 (stereo not given)	-10.3%
Cc1ccc(CN2CCOCS2(=O)=O)cc1F	38%
CCNc1ncc(C(=O)N(C)Cc2nc3ccccc3n2C)cn1	16.2%
CC1CCCCN1C(=O)c1coc(COc2cccc3cnccc23)n1 (stereo not given)	68.4%
O=S(=O)(c1cccs1)N1Cc2nc(COCC3CC3)oc2C1	30.3%
CN(C(=O)NCc1nccn1Cc1ccccc1)C1CC1	46.4%
O=C(N1CCCC1)N1Cc2nccn2CC(CN2CCCC2)C1 (stereo not given)	42.6%
Cc1cccc(C)c1NC(=O)CNC(C)Cc1ccsc1 (stereo not given)	34.6%
CCS(=O)(=O)NCC(=O)Nc1cc(CC(C)(C)C)n[nH]1	-10.7%
O=C(NCc1ccco1)[C@H]1COC[C@H]2CN(Cc3ccoc3)C[C@H]21	25.2%
Cc1cnn(CC2CCN(CC(O)c3ccccc3Cl)CC2)c1 (stereo not given)	57.2%
COCCN1CCN(C(C(=O)O)c2ccc(SC)cc2)CC1 (stereo not given)	49.4%
CCn1cc(C2=CCN(CCCOc3ccccc3)CC2)cn1	9.56%
COC[C@@]12CCO[C@@H]1CCN(C(=O)C1CC(F)(F)C1)C2	94.6%
CNC(=O)COc1ccc(CNCc2cc(F)ccc2F)cc1	-4.12%
Cc1nccn1CC1CCCN(S(=O)(=O)c2cnn(C)c2)C1 (stereo not given)	42.5%
CCOCC1CN(Cc2cnn(C)c2)Cc2cnn(C)c21 (stereo not given)	35.7%
COCCOCC(=O)Nc1ccc(F)cc1C	55.4%
Cc1ccccc1N1CCN(C(=O)c2cnc(C3CC3)nc2)C(C)C1 (stereo not given)	43%
CN(CC(=O)Nc1cc(-c2cc(Cl)cc(Cl)c2)[nH]n1)S(C)(=O)=O	-51.9%
COCC(=O)N1CCc2nc(C(=O)N(C)C)sc2CC1	-6.46%
O=C(c1cccnc1N1CCCCC1)N1CCCC(n2ccnc2)C1 (stereo not given)	22.55%
Cc1cc(CN2CCN(Cc3ccc(C#N)cc3OC(F)F)CC2)no1	14.27%
Cc1csc([C@@H]2C[C@@H]3CCN(C(=O)c4cc(C)on4)C[C@H]3O2)n1	5.53%
CN(Cc1nnc(C2CC2)o1)C1CCN(CCc2cccs2)C1 (stereo not given)	56.7%
CCOc1ccc(CNC(C)c2ccc3[nH]c(=O)[nH]c3c2)cc1 (stereo not given)	4.71%
COCCN1CCC(CNC(=O)C2(c3cc(C)cc(C)c3)CCC2)C1 (stereo not given)	40.9%

Compound	INHIBITION
c1ccc(Cn2ccnc2CN2CCCC2c2noc(C3CC3)n2)cc1 (stereo not given)	18.6%
CCOC(=O)CC(C)Nc1nc(C2CCCC2)nc2c1cnn2C (stereo not given)	61%
Cc1cc(NCc2ccccc2CN2CCCCC2)n2ncnc2n1	54.4%
CCCc1nnc2sc(C3CCS(=O)(=O)CC3)nn12	33%
Cc1c(Cl)cc(C(=O)N(CCO)Cc2nccn2C)cc1Cl	-8.47%
CCc1nc(C)c(C(=O)N2C[C@@H](C(=O)O)[C@H](C3CC3)C2)s1	63%
CCOCC1CN(Cc2ccc3c(c2)OCO3)Cc2ncn(C)c21 (stereo not given)	23.3%
CSc1ccc(-c2noc(CN(Cc3ccccc3)C(C)C)n2)cc1	46.1%
CCc1noc(C(C)N(C)CC(=O)Nc2ccc(Br)cc2C)n1 (stereo not given)	74%
COc1ccc(NC(=O)CCC(C)C)c(N2CCN(C(C)=O)CC2)n1	68.8%
Cc1cc2[nH]c(=O)oc2cc1S(=O)(=O)N1C[C@@H](N(C)C)[C@H](C(C)C)C1	26.5%
CN(c1ncc(C(=O)Nc2ccccc2)c(N)n1)C1CCCCC1	47.2%
CC(=O)Nc1nc(C2CCN(C(C)C)CC2)cs1	23.4%
CCCSCC(=O)N1C[C@@H]2CC[C@H]1CN(c1ncccn1)C2	-4.37%
CC(C)S(=O)(=O)N1CCC(c2cc3n(n2)[C@@H](C(F)(F)F)C[C@@H](C)N3)CC1	48.4%
O=C(CN1CCOC(Cn2cncn2)C1)NC(C1CC1)C1CC1 (stereo not given)	23.9%
N#Cc1cn(C2CC2)c(=O)n(CC(O)c2ccc(F)cc2)c1=O (stereo not given)	35.85%
O=C(CCOc1ccccc1Cl)N1CCN(c2cnccn2)CC1	-33.7%
CNC(=O)C1CN(C(=O)c2cccnc2)CCN(S(C)(=O)=O)C1 (stereo not given)	9.25%
CN(C)c1cccc(C2CCN(C3COCC3O)CC2)n1 (stereo not given)	26.7%
CC(C)C(=O)NC(Cc1cc(N(C)C)nc(C2CC2)n1)c1ccccc1 (stereo not given)	45.9%
Cc1c[nH]c(C2CN(Cc3ccccc3C(=O)O)CCO2)n1 (stereo not given)	26.7%
CN(C)C(=O)N1C[C@H](Oc2ccccn2)[C@H]2OCCC[C@H]21	-6.32%
Cc1cnc(CN2CCCC2c2noc(C3CC3)n2)cn1 (stereo not given)	-4.94%
Cn1nccc1-c1nc2c(cc1C(=O)O)CCN(CC1CC1)CC2	-10.3%
O=C(Nc1ccc2c(c1)OCO2)Nc1cnn(C2CCOCC2)c1	36.5%
Cc1nc(N2CCCC2)nc2c1CCN(Cc1nccn1C)CC2	46.6%

Compound	INHIBITION
CC(C)CN(C)Cc1c[nH]nc1-c1ccc(F)cc1F	11.9%
COC[C@]1(O)CCN(Cc2ccc(N(C)C)nc2)CC1(C)C	22.6%
Cc1nn(C)c(C)c1C1COCCN1C(=O)CSC(C)(C)C (stereo not given)	37.6%
N#Cc1ccc(OC2CCN(C(=O)c3ccc4c(c3)OCO4)CC2)nc1	40.9%
CCc1cccc(NC(=O)CCC(=O)N(C)Cc2nc(C)c[nH]2)c1	12.8%
CC(C)C(C)NC(=O)c1ncn2c1CN(C)S(=O)(=O)c1ccccc1-2 (stereo not given)	8.03%
N#Cc1ccc(N2CCN(C(=O)c3cc(C4CC4)[nH]n3)CC2)c(F)c1	80.8%
Cc1cc(C)n(CC(=O)N2CCCC2c2cc3cccnc3[nH]2)n1 (stereo not given)	9.05%
Cc1cccc(NCc2nn(C)c(=O)[nH]2)c1	59.8%
CC(=O)N1C[C@@H]2CN(S(=O)(=O)C3CC3)CCO[C@@H]2C1	6.79%
CC(C)C(C(=O)N1CCC(Nc2cccnn2)CC1)n1cncn1 (stereo not given)	57.2%
C1CCN(CCO[C@@H]2CC[C@H]3[C@H]2OCCN3CC2CCOCC2)C1	34.4%
COc1cc(OC)cc(C(=O)N2CCOCC2c2[nH]ncc2C)c1 (stereo not given)	46.25%
CCC(O)CN(c1ccccc1)S(=O)(=O)c1cnc(C)s1 (stereo not given)	37.8%
COc1ccc(CN2C[C@@H]3COC[C@H](N4CCN(C)CC4)[C@@H]3C2)cc1	40.4%
O=C(Nc1nncs1)C1CSCN1C(=O)C1CCCC1 (stereo not given)	20.5%
CCCN(Cc1ccc(C#N)cc1)Cc1nnsc1Cl	52%
Cc1cccnc1NC(=O)NCc1cccnc1OC(C)C	19.4%
CCCNC(=O)C(C)NC(=O)Nc1ccccc1SC(F)F (stereo not given)	41.5%
CN(Cc1ccc(Cl)s1)C(=O)CN(C)C1CCc2ccccc21 (stereo not given)	82.5%
Cc1ccc(N2CC[C@H]3[C@@H]2CCC(=O)N3CCN2CCOCC2)nn1	18.7%
O=S(=O)(C1CC1)N1C[C@@H]2COC[C@]2(COc2ccccn2)C1	26.3%
CC(=O)c1ccc(-c2cnn(CC(=O)Nc3cc(C)nn3C)c2)nc1	28.7%
COc1c(C2CCCN2CC(=O)Nc2cc(C)nn2C)c(C)nn1C (stereo not given)	23.5%
CN1CCN(Cc2ccccc2Oc2cncc(C(N)=O)n2)CC1	4.82%
COc1ccccc1CN1CCC(c2nn(CCN)c3nccnc23)C1 (stereo not given)	52%
O=C(c1ccc2nncn2c1)N1CCCCC1Cn1cccn1 (stereo not given)	54.4%

Compound	INHIBITION
COc1ccc(OC)c(-n2cnnc2CN)c1	45.7%
CCC(Nc1cccc(Oc2ccccn2)c1)C(N)=O (stereo not given)	62%
COc1c(C2CCCN2Cc2nc(C3CC3)no2)c(C)nn1C (stereo not given)	52.3%
Cc1ncsc1CN1Cc2cnn(C)c2C(COCC2CC2)C1 (stereo not given)	-0.813%
Cc1nc(C(=O)N2CCC(c3cc(CCO)n(C)n3)C2)co1 (stereo not given)	19.3%
c1ccc2c(c1)CC(Cc1cc(N3CCCC3)cnn1)CO2 (stereo not given)	13%
c1csc(CN2CCCn3cnc(COCC4CC4)c3C2)c1	-1.55%
CN(C1CCN(c2ccccn2)CC1)S(=O)(=O)c1ccccc1F	21.5%
Cc1noc(C)c1CC(=O)N1CCCC(Cc2ccccn2)C1 (stereo not given)	-0.6%
Cc1nn(C)c(N2CCOCC2)c1CNC(C(N)=O)c1ccccc1 (stereo not given)	-32.4%
COC(=O)C1CCCN1C(=O)c1cc(CC(C)C)no1 (stereo not given)	-4.51%
Cc1cnc(CN(C)C2CCN(CC(=O)Nc3nncs3)C2)o1 (stereo not given)	20.9%
Cc1cc(N2CCN(c3nc4ccccc4cc3CO)CC2)nc(C)n1	48.8%
CSc1cc2c(cc1NC(=O)NCC(=O)N(C)C)OCCO2	35.9%
Cc1nc(CN2CCCC(N(C)CCCc3ccccc3)C2)no1 (stereo not given)	-11.4%
CS(=O)(=O)N1CCC(c2cnc(-c3cn[nH]c3)cn2)CC1	28.9%
O=C(CC1CC1)N1CC[C@H]2[C@@H]1CCC(=O)N2Cc1ccncc1	29%
Cc1nn(C)c(C)c1C(C)NCc1ccc(OC(C)C)cc1 (stereo not given)	-37.7%
N#Cc1c(Cl)nsc1NCc1ccc(N2CCC(CO)CC2)cc1	30.9%
CC(C)(C)c1nc(CN2CCCC2c2nnc3ccccn23)no1 (stereo not given)	57.2%
COc1ccc(CNCC2CN(C3CC3)CCO2)cc1C (stereo not given)	10.2%
OCCN1CCCC(c2nccnc2Oc2ccc(F)cc2)C1 (stereo not given)	20.8%
COc1cc(-c2ccc(F)c3c2OC(CN)C3)cc(OC)c1OC (stereo not given)	31.9%
Cc1cc(N2CCC3(CCCN(CCO)C3=O)C2)nc2ccccc12 (stereo not given)	57.2%
